Experimental data published in publication PMC7862700, “An all-to-all approach to the identification of sequence-specific readers for epigenetic DNA modifications on cytosine”.

Key:
Assay in all cases: DAPPL (digital affinity profiling via proximity ligation, sequencing); 10 mM Tris-HCl pH 7.5, 50 mM NaCl, 1 mM DTT, 4% glycerol, room temperature, 30 min; GST-TFs on glutathione beads, 16-mer random dsDNA library, 0.1% formaldehyde crosslink after washing; high values mean tight binding
Conditions in all cases: protein: recombinant; tags: N-terminal GST; dsDNA, one strand shown
[1] = target: T1, FLI1 (Homo sapiens, UniProt Q01543 1-452)
T1 sequence: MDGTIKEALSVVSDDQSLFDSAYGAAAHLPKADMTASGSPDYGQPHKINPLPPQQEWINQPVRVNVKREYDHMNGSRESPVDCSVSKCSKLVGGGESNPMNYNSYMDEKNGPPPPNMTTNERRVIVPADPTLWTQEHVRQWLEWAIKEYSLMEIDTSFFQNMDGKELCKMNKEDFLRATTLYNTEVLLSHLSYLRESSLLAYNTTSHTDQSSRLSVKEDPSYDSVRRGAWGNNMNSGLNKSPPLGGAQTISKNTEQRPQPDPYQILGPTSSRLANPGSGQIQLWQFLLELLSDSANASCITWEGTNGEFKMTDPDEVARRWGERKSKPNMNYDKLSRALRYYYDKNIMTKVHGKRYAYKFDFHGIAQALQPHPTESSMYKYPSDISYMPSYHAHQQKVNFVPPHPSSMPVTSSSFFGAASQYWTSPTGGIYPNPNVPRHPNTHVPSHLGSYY
Outline: (§1)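 Pools were built from human transcription factors expressed in yeast as GST fusions, captured on glutathione beads and DNA-barcoded, along with a tag-only sample. Incubation with 200 nmole of a 16-mer random double-stranded DNA library lasted 30 min at room temperature in Tris/NaCl/DTT/glycerol buffer, and was followed by washing, 0.1% formaldehyde crosslinking, proximity ligation, PCR amplification and Illumina NextSeq500 sequencing. Binding signal is the quotient of each hexamer's read frequency for a factor and its frequency for the tag-only sample.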

[2] = target: T2, ELK1 (Homo sapiens, UniProt P19419 1-428)
T2 sequence: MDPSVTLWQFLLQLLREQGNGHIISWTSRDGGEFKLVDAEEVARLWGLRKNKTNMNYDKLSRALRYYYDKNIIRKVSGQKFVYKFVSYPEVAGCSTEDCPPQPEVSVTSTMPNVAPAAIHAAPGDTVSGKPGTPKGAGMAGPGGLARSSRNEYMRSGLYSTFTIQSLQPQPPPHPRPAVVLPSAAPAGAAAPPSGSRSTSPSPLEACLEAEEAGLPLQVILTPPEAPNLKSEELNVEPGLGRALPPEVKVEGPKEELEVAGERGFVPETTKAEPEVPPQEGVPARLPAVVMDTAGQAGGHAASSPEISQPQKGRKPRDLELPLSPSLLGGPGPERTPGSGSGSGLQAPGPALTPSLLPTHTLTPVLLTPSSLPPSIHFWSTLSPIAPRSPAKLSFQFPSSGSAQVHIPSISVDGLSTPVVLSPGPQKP
Outline: as §1

[3] = target: T3, GABPA (Homo sapiens, UniProt Q06546 1-454)
T3 sequence: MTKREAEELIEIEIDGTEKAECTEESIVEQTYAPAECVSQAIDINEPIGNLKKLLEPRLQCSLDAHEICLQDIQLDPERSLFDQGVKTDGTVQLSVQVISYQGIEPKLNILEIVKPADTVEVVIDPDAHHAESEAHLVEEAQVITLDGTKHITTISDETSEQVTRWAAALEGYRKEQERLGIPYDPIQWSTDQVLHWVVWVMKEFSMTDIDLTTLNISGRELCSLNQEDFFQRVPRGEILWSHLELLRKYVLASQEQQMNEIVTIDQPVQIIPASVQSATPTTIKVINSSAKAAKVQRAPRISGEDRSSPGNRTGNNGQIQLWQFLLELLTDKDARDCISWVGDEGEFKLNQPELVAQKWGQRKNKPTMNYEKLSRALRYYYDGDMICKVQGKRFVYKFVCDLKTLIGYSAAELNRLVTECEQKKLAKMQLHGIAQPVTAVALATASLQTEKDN
Outline: as §1

[4] = target: T4, ERG (Homo sapiens, UniProt P11308 1-479)
T4 sequence: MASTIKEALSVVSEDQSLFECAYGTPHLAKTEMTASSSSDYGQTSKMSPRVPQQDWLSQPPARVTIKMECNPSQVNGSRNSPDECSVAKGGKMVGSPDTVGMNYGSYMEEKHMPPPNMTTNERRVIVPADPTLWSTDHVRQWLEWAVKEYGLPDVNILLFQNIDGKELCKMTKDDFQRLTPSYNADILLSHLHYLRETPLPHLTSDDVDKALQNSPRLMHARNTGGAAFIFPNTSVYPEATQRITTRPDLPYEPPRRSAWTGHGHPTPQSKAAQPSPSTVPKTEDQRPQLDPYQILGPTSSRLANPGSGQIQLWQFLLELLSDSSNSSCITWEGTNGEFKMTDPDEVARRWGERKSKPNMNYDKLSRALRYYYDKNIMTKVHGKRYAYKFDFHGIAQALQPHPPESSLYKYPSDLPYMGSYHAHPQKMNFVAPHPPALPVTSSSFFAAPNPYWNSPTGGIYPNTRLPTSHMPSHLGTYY
Outline: as §1

[5] = target: ELF1 (Homo sapiens, UniProt P32519 1-619)
Sequence of ELF1 (P32519 whole entry): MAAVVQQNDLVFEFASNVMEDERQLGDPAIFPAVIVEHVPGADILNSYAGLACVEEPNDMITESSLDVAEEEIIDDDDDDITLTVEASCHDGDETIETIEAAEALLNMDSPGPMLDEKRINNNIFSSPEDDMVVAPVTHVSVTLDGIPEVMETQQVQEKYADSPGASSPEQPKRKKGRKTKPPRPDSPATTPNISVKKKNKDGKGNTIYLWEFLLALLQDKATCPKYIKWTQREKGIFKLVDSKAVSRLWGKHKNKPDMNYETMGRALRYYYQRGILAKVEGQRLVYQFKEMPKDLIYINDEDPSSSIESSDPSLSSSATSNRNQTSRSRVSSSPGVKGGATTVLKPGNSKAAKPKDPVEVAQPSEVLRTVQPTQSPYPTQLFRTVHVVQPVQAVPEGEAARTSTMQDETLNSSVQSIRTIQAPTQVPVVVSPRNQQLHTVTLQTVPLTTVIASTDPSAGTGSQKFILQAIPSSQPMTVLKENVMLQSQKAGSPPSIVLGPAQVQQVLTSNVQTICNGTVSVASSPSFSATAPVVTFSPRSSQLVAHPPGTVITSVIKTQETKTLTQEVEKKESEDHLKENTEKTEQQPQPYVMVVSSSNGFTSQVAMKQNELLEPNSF
Outline: as §1

[6] = target: T5, EHF (Homo sapiens, UniProt Q9NZC4 1-300)
T5 sequence: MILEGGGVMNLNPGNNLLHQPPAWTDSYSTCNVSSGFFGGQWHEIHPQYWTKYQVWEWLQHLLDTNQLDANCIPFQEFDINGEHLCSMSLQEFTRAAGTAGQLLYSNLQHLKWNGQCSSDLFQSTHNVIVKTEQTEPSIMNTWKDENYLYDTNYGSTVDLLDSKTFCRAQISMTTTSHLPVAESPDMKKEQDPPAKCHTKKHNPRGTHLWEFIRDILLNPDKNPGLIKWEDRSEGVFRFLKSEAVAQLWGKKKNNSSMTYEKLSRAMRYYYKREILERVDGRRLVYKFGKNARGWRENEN
Outline: as §1

[7] = target: SPI1 (Homo sapiens, UniProt P17947 1-270)
Outline: as §1

[8] = target: SPIB (Homo sapiens, UniProt Q01892 1-262)
Sequence of SPIB (Q01892 whole entry): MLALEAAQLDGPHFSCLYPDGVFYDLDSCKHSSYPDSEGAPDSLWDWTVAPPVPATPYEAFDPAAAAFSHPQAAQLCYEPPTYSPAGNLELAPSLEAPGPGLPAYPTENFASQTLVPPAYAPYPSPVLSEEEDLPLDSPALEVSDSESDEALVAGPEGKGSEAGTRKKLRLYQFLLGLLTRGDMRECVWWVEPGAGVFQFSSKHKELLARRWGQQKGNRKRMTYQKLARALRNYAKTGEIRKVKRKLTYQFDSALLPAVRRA
Outline: as §1

[9] = target: T6, ELK3 (Homo sapiens, UniProt P41970 1-407)
T6 sequence: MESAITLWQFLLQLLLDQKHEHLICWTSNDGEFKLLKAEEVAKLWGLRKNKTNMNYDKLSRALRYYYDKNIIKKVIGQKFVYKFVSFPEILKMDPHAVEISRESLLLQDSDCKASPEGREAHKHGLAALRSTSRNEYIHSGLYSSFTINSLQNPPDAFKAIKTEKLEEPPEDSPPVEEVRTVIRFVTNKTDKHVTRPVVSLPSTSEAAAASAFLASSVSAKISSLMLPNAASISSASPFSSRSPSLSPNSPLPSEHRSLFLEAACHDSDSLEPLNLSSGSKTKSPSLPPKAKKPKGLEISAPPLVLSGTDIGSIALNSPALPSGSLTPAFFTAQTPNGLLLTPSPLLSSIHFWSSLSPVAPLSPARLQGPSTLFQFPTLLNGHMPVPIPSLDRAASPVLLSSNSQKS
Outline: as §1

| Sequence | binding signal [1] | binding signal [2] | binding signal [3] | binding signal [4] | binding signal [5] | binding signal [6] | binding signal [7] | binding signal [8] | binding signal [9] |
| --- | --- | --- | --- | --- | --- | --- | --- | --- | --- |
| ATAAGC | 1.02 fold enrichment (6-mer frequency, TF over GST control) | 1.09 fold enrichment (6-mer frequency, TF over GST control) | 1.11 fold enrichment (6-mer frequency, TF over GST control) | 1.08 fold enrichment (6-mer frequency, TF over GST control) | 1.1 fold enrichment (6-mer frequency, TF over GST control) | 1.05 fold enrichment (6-mer frequency, TF over GST control) | 1.01 fold enrichment (6-mer frequency, TF over GST control) | 1.11 fold enrichment (6-mer frequency, TF over GST control) | 1.05 fold enrichment (6-mer frequency, TF over GST control) |
| CGCACT | 1.12 fold enrichment (6-mer frequency, TF over GST control) | 1.33 fold enrichment (6-mer frequency, TF over GST control) | 1.28 fold enrichment (6-mer frequency, TF over GST control) | 1.21 fold enrichment (6-mer frequency, TF over GST control) | 1.22 fold enrichment (6-mer frequency, TF over GST control) | 1.29 fold enrichment (6-mer frequency, TF over GST control) | 1.41 fold enrichment (6-mer frequency, TF over GST control) | 1.27 fold enrichment (6-mer frequency, TF over GST control) | 1.24 fold enrichment (6-mer frequency, TF over GST control) |
| CGCTCT | 1.39 fold enrichment (6-mer frequency, TF over GST control) | 1.25 fold enrichment (6-mer frequency, TF over GST control) | 1.34 fold enrichment (6-mer frequency, TF over GST control) | 1.21 fold enrichment (6-mer frequency, TF over GST control) | 1.3 fold enrichment (6-mer frequency, TF over GST control) | 1.21 fold enrichment (6-mer frequency, TF over GST control) | 1.21 fold enrichment (6-mer frequency, TF over GST control) | 1.16 fold enrichment (6-mer frequency, TF over GST control) | 1.18 fold enrichment (6-mer frequency, TF over GST control) |
| CTCGAA | 1.23 fold enrichment (6-mer frequency, TF over GST control) | 1.12 fold enrichment (6-mer frequency, TF over GST control) | 1.26 fold enrichment (6-mer frequency, TF over GST control) | 1.13 fold enrichment (6-mer frequency, TF over GST control) | 1.18 fold enrichment (6-mer frequency, TF over GST control) | 1.21 fold enrichment (6-mer frequency, TF over GST control) | 1.17 fold enrichment (6-mer frequency, TF over GST control) | 1.12 fold enrichment (6-mer frequency, TF over GST control) | 1.21 fold enrichment (6-mer frequency, TF over GST control) |
| ACTCCA | 1.15 fold enrichment (6-mer frequency, TF over GST control) | 1.24 fold enrichment (6-mer frequency, TF over GST control) | 1.29 fold enrichment (6-mer frequency, TF over GST control) | 1.26 fold enrichment (6-mer frequency, TF over GST control) | 1.21 fold enrichment (6-mer frequency, TF over GST control) | 1.17 fold enrichment (6-mer frequency, TF over GST control) | 1.23 fold enrichment (6-mer frequency, TF over GST control) | 1.16 fold enrichment (6-mer frequency, TF over GST control) | 1.17 fold enrichment (6-mer frequency, TF over GST control) |
| CGAAAC | 1.14 fold enrichment (6-mer frequency, TF over GST control) | 1.15 fold enrichment (6-mer frequency, TF over GST control) | 1.08 fold enrichment (6-mer frequency, TF over GST control) | 1.21 fold enrichment (6-mer frequency, TF over GST control) | 1.23 fold enrichment (6-mer frequency, TF over GST control) | 1.17 fold enrichment (6-mer frequency, TF over GST control) | 1.21 fold enrichment (6-mer frequency, TF over GST control) | 1.16 fold enrichment (6-mer frequency, TF over GST control) | 1.07 fold enrichment (6-mer frequency, TF over GST control) |
| CTATTA | 1.18 fold enrichment (6-mer frequency, TF over GST control) | 1.05 fold enrichment (6-mer frequency, TF over GST control) | 1.06 fold enrichment (6-mer frequency, TF over GST control) | 1.07 fold enrichment (6-mer frequency, TF over GST control) | 1.09 fold enrichment (6-mer frequency, TF over GST control) | 1.12 fold enrichment (6-mer frequency, TF over GST control) | 1.1 fold enrichment (6-mer frequency, TF over GST control) | 1.13 fold enrichment (6-mer frequency, TF over GST control) | 1.04 fold enrichment (6-mer frequency, TF over GST control) |
